Source: PubChem
Rows were chosen to be rich in hits. Some 3.9% of all compounds tested hit in one or more screens of this group.
BoNT F protease: blocks Botulinum neurotoxin F light chain protease; Multiplex microsphere protease cleavage assay, flow cytometry; AID 588497; inhibition, % at 10 µM; 0.22% of 360,000 active; in the data active = inhibition above about 35%, passing the limit was not always enough; inconclusive = no clear call, values can overlap the other calls
CCHF vOTU inh: CCHFV vOTU protease inhibition; Pep-AMC fluorescence; inhibition, % at 11.5 µM; 0.55% of 370,000 active; AID 651958; in the data active = inhibition above about 30%
Anthrax LF inh2: inhibitors of Bacillus anthracis lethal factor protease; P15917; AID 588501; multiplex microsphere protease cleavage assay, LF; inhibition, % at 10 µM; 0.12% of 360,000 active
BoNT A protease: BoNT A light chain protease inhibition; multiplex microsphere protease substrate cleavage, flow cytometry; inhibition, % at 10 µM; 0.17% of 360,000 active; AID 588499
3CLpro inhibitor: SARS-CoV 3CLpro protease inhibition; P0C6X7; recombinant SARS-CoV 3CLpro, quenched FRET peptide cleavage; inhibition, % at 6 µM; 0.14% of 290,000 active; AID 1706; in the data active = inhibition above about 12%
Autofluor counter: compound fluorescence in toxin protease inhibitor counterscreen | AID 624483 | compound autofluorescence counterscreen, microsphere flow cytometry; active compounds read high | 3.1% of 360,000 active | fluorescence intensity (test concentration not listed); in the data active = fluorescence intensity above about 16000; inconclusive = no clear call, values can overlap the other calls
Each line names hits and unclear results; the compound was inactive in the other large screens. Rule as the data show it, unless noted: active = inhibition above about 30%; inconclusive = no clear call, values can overlap the other calls; inactive = below that.

CCOCCn1c(=NC(=O)c2ccc(S(=O)(=O)N3CCOCC3)cc2)sc2cc(S(N)(=O)=O)ccc21	none
COC(=O)C1CCCN(C(=O)C2CCN(S(=O)(=O)c3cccc4cccnc34)CC2)C1 (centres undefined)	none (no result: BoNT F protease, Anthrax LF inh2, BoNT A protease, 3CLpro inhibitor, Autofluor counter)
O=C(O)c1ccc(NS(=O)(=O)/C=C/c2ccccc2)cc1O	Autofluor counter 21416
Cn1ccnc1SCc1ccc([N+](=O)[O-])cc1	BoNT A protease inconclusive, Autofluor counter 19757
CCc1cc(C(=O)COc2ccccc2F)c(O)cc1O	BoNT A protease inconclusive, Autofluor counter 18558
COc1cccc2cc(C(=O)C3=C(O)C(=O)N(CCCN4CCOCC4)C3c3ccncc3)oc12 (centres undefined)	none (no result: BoNT F protease, CCHF vOTU inh, Anthrax LF inh2, BoNT A protease, Autofluor counter)
COc1ccc(C2C(C(=O)Nc3ccc(Cl)c(Cl)c3)CCC(=O)N2c2ccc(OC)cc2)cc1 (centres undefined)	none (no result: BoNT F protease, Anthrax LF inh2, BoNT A protease, 3CLpro inhibitor, Autofluor counter)
Cc1ccc(NC(=S)NC(=O)c2c(-c3ccccc3Cl)noc2C)cc1	BoNT A protease inconclusive, Autofluor counter 22637
C[C@H]1COc2cc(Br)ccc2S(=O)(=O)N1Cc1cn(Cc2ccc(F)cc2)nn1	none (no result: BoNT F protease, Anthrax LF inh2, BoNT A protease, 3CLpro inhibitor, Autofluor counter)
COCCCNC(=O)C[C@@H]1C(=O)N2CCCC3=C2[C@@]1(C(=O)OC)CCCC3	none (no result: BoNT F protease, Anthrax LF inh2, BoNT A protease, 3CLpro inhibitor, Autofluor counter)
O=C1c2ccccc2S(=O)(=O)N1CC(O)Cn1ccc2ccccc21 (centres undefined)	BoNT A protease 156.2, Autofluor counter 22501
CCN(CC)c1ccc(/C=N/Nc2cccc(C)c2)c(O)c1	none
O=C1CC(N2CCC(c3nc4ccccc4[nH]3)CC2)C(=O)N1c1ccccc1F (centres undefined)	none
CCOC(=O)c1cnc(-n2nc(C)cc2C)nc1Nc1ccc(C)cc1	BoNT A protease inconclusive, Autofluor counter inconclusive
CCOc1ccc(NC(=O)N2CCN(S(C)(=O)=O)CC2)cc1	none
CCOC(=O)N1CCN(C(=O)c2cc3sccc3n2C)CC1	Autofluor counter 19772
CC(=O)OCc1c(C(F)(F)F)nn(C)c1Sc1ccccc1	Autofluor counter 19824
O=C(c1cc(-c2cccs2)nc2ccccc12)N1CCN(S(=O)(=O)c2cccc(F)c2)CC1	none
COc1ccc(-c2nnc(CSc3nnc(-c4ccncc4)n3C3CCCCC3)o2)cc1OC	BoNT A protease inconclusive, Autofluor counter 19681
Cc1ccc(CC(=O)Nc2nccs2)cc1	none
Cc1ccc(Cl)cc1N1CCN(C(=O)C2CCC(=O)N2C(C)C)CC1 (centres undefined)	none
COc1ccc(Cl)cc1NC(=O)N1CCN(C2CCCCC2)CC1	BoNT A protease inconclusive, Autofluor counter 20816 (no result: CCHF vOTU inh)
CCCCC(=O)C1C(=O)NC(=O)NC1=O	Autofluor counter 19202
NNC(=O)c1nn(-c2ccc(Cl)cc2)ccc1=O	BoNT A protease inconclusive, Autofluor counter 23538
Cc1ccsc1C(=O)OCC(=O)Nc1ccc(Cl)cc1C(F)(F)F	none
CCC(NS(=O)(=O)c1ccc(C)cc1)C(=O)O (centres undefined)	Autofluor counter 21879
CCN(CC)CCCNC(=O)Cn1nc(-c2ccccc2)ccc1=O	Autofluor counter 20162
CCN1C(=O)N[C@@H](c2cccs2)C(C(=O)OC)=C1C	none (no result: 3CLpro inhibitor)
CC(=O)Nc1ccc(NC(=S)NC(=O)c2ccc([N+](=O)[O-])cc2)cc1	none
COC1=C(Br)C(=O)c2ncccc2C1=O	CCHF vOTU inh 101 (no result: 3CLpro inhibitor)
COC(=O)C1CN(Cc2cn(Cc3ccc(Cl)cc3)nn2)CCS(=O)(=O)N1Cc1ccccc1 (centres undefined)	none (no result: BoNT F protease, Anthrax LF inh2, BoNT A protease, 3CLpro inhibitor, Autofluor counter)
CCC(=O)OCc1c(C(F)(F)F)nn(C)c1Sc1ccc(F)cc1	none
Cc1noc(C)c1CSCC(=O)OCc1nc2ccccc2c(=O)n1CC#N	Autofluor counter 21620
Cc1ccccc1NC(=O)NCCCN1CCCC1	BoNT A protease inconclusive, Autofluor counter 22559
CCc1ccc(CCC(=O)Nc2nccs2)o1	Autofluor counter 21884
CCOc1ccc(C(=O)N2CCCC2)cc1OC	Autofluor counter 21510
O=[N+]([O-])c1ccc(/C=N/NC2=NS(=O)(=O)c3ccccc32)cc1	none
Cc1ccc(S(=O)(=O)N(CC(=O)N/N=C/c2ccco2)Cc2ccccc2)cc1	BoNT A protease inconclusive, Autofluor counter 22458
COCCn1c(C2CCCCC2)nc2sc3ccccc3c(=O)c2c1=O	Autofluor counter 22628
CC(=O)c1ccc(Nc2cnn(C34CC5CC(CC(CC(=O)O)(C5)C3)C4)c(=O)c2Cl)cc1	none
CC1(C)CC(=O)c2c(nn(-c3ccccc3)c2-c2ccncc2)C1	BoNT A protease inconclusive, Autofluor counter 22472
CCOc1ccccc1Nc1nc(N)nc(CSc2nncn2C)n1	Autofluor counter 23051
COCCOC(=O)c1c(NC(=O)CN2CCOCC2)sc(C(N)=O)c1C	none
CCN1CCN(C(=O)c2ccccc2N(Cc2ccccc2)S(=O)(=O)c2ccc(C)cc2)CC1	BoNT A protease inconclusive, Autofluor counter 21954
CCOC(=O)[C@]12CCCC3=C1N(CCC3)C(=O)[C@@H](CC(=O)N1CCCCC1)C2	none (no result: BoNT F protease, Anthrax LF inh2, BoNT A protease, 3CLpro inhibitor, Autofluor counter)
C=CCn1c(N)c(C(=O)NCc2ccco2)sc1=S	Autofluor counter 21000
c1coc(CN2CNc3nc4ccccc4n3C2)c1	none
CCOC(=O)c1ccc(NC(=O)N2CCN(C3CCCCC3)CC2)cc1	Autofluor counter 16368
O=C(NCc1ccco1)c1cc2c(s1)CCCCC2	Autofluor counter 18946
CC1CN(S(=O)(=O)c2ccccc2)CC(C)O1 (centres undefined)	BoNT A protease inconclusive, Autofluor counter 23507
COc1ccc(NC(=O)c2ccc3nc(-c4ccccc4)c(-c4ccccc4)nc3c2)c(OC)c1	none
Cc1ccccc1C(=O)N(Cc1ccccn1)CC1CCCO1 (centres undefined)	none (no result: BoNT F protease, Anthrax LF inh2, BoNT A protease, 3CLpro inhibitor, Autofluor counter)
CC1(C)CC(NS(=O)(=O)c2ccc(S(=O)(=O)N3CCOCC3)cc2)CCO1 (centres undefined)	Autofluor counter 19550
COc1ccc(N2C(=O)CC(N3CCC(c4nc5ccccc5[nH]4)CC3)C2=O)cc1 (centres undefined)	BoNT A protease inconclusive, Autofluor counter 22767
COC(=O)[C@]12C[C@H](CC(=O)NCc3ccc(OC)c(OC)c3)C(=O)N(Cc3ccc(Cl)cc3Cl)C1=C[C@H](C(C)C)O[C@@H]2C1CC1	none (no result: BoNT F protease, Anthrax LF inh2, BoNT A protease, 3CLpro inhibitor, Autofluor counter)
CCc1ccc(N(C(=O)CCC(=O)Nc2cc(C)on2)C(C(=O)NC(C)(C)C)c2ccc(OC)cc2)cc1 (centres undefined)	BoNT F protease 35
Cc1nc2ccc(S(=O)(=O)NCC(=O)NCc3ccc(F)cc3)cc2s1	none (no result: BoNT F protease, Anthrax LF inh2, BoNT A protease, 3CLpro inhibitor, Autofluor counter)
Cc1nnc(C)n1N=Cc1ccc(O)cc1O	none (no result: BoNT F protease, Anthrax LF inh2, BoNT A protease, 3CLpro inhibitor, Autofluor counter)
OC(COc1cccc2ccccc12)CN1CCN(c2ccc(Cl)cc2)CC1 (centres undefined)	BoNT F protease 35.2
Nc1ccc(S(=O)(=O)c2cc(O)c3ccccc3c2O)cc1	CCHF vOTU inh 71 (no result: 3CLpro inhibitor)
CCCCN1CCN(C(=O)C2CCCN(C(=O)c3ccc4c(c3)NC(=O)CS4)C2)CC1 (centres undefined)	none (no result: BoNT F protease, Anthrax LF inh2, BoNT A protease, 3CLpro inhibitor, Autofluor counter)
C=CCNC(=O)N1CCN(Cc2nc3ccccc3c(=O)[nH]2)CC1	none (no result: BoNT F protease, Anthrax LF inh2, BoNT A protease, 3CLpro inhibitor, Autofluor counter)
Cc1cc(Oc2cccnc2)ccc1NC(=O)Cc1c[nH]c2ccccc12	none (no result: BoNT F protease, Anthrax LF inh2, BoNT A protease, 3CLpro inhibitor, Autofluor counter)
O=C(Cn1nc(-c2cccc(Cl)c2)ccc1=O)Nc1cccnc1	BoNT A protease inconclusive, Autofluor counter 23773
CCOC(=O)N1CCN(C(=O)CSc2ccccc2)CC1	Autofluor counter 23877
